# Measured values reported in PubChem BioAssay AID489025 (Southern Research Specialized Biocontainment Screening …, 2010).
# The whole screen tested about 2,300 compounds, of which about 790 (34%) were called active. How the calls were made is not given here. The list shows a part of the results. Where a call stands in place of a potency, no number is given. Potency and affinity values are given separately.
# Assay: THP-1 cell cytotoxicity, dose response, cytotoxicity control for non-replicating M. tuberculosis project (AID 489025)
# Conditions: THP-1 cell viability; series mostly up to 40 µM
row,SMILES,outcome
1,CCOC(=O)c1csc(COc2ccc(OC)cc2)n1,inactive
2,O=C(NCc1nnc(SC/C=C/c2ccccc2)o1)c1ccco1,inactive
3,O=C(CCNc1cccc(Cl)c1)c1ccco1,inactive
4,COC(=O)CCc1nc2c(C#N)c(-c3ccc(Cl)cc3)ccn2n1,inactive
5,O=C(CC1CCCC1)OCn1nnc2ccccc2c1=O,inactive
6,CCCCCCCCCCn1cc(C(C)=O)c(=O)[nH]c1=O,inactive
7,O=C(N/N=C/c1ccccn1)c1cc([N+](=O)[O-])cc([N+](=O)[O-])c1,inactive
8,O=C(O/N=C/c1ccc2c(c1)OCO2)c1ccc([N+](=O)[O-])cc1,inactive
9,CCOC(=O)COc1ccc2c(=O)c(-c3ccccc3)coc2c1,inactive
10,COc1ccc2c([N+](=O)[O-])c(N3CCCC3)[nH]c2c1,inactive
11,CC(C)(C)NCc1cc(Br)ccc1OC1CCCC1,inactive
12,CC(C)(C)c1cc(CN2CCN(CCO)CC2)cc(C(C)(C)C)c1O,inactive
13,CN(C)CCC(=O)N1c2ccccc2Sc2ccc(C(F)(F)F)cc21,inactive
14,O=C(NCC1CCCCC1)c1ccco1,inactive
15,Brc1c(-c2ccc3c(c2)OCO3)nc2ncccn12,inactive
16,CCn1cc(C(=O)O)c(=O)c2cc(F)c(N3CCN(C(=S)NC(=O)c4ccccc4)CC3)cc21,inactive
17,CCCNC(=O)NC(=O)COc1ccc2oc3ccccc3c2c1,inactive
18,CC(C)(C)c1ccc(S(=O)(=O)NNC(=O)c2cc3ccccc3[nH]2)cc1,inactive
19,COCCSc1nnc(NC(=O)CCS(=O)(=O)Cc2ccccc2)s1,inactive
20,CC(C)Cc1nnc(NC(=O)CCS(=O)(=O)c2ccc(Cl)cc2)s1,inactive
21,CCOC(=O)c1csc(NC(=O)COc2ccc(Cl)cc2Cl)n1,inactive
22,CCOC(=O)c1ccc(-n2c(CCC(=O)O)ccc2-c2cccs2)cc1,inactive
23,O=C(COC(=O)c1ccccc1)NCc1cccs1,inactive
24,O=C(COc1ccc2ccccc2c1)Nc1nccs1,inactive

row,SMILES,outcome
1,COc1ccc(C(=O)CCS(=O)(=O)c2ccc(C)cc2)cc1OC,inactive
2,Cc1ccc(OC(=O)c2ccc(Br)o2)cc1,inactive
3,CC(=O)NCCOC(=O)Nc1sc(=S)n(C)c1C,inactive
4,O=C(CCNc1cccc(Cl)c1)c1cccs1,inactive
5,NC(=S)n1[nH]c(-c2ccc([N+](=O)[O-])cc2)c(N=Nc2ccc(O)cc2)c1=O,inactive
6,Cc1ccc(/C=N/NC(=O)c2ccncc2)o1,inactive
7,Cc1ccccc1-n1c(C)cc(/C=N/NC(=O)c2ccncc2)c1C,inactive
8,Cc1cc(OCCCn2ccnc2)ccc1C(C)C,inactive
9,c1ccc(-c2ccccc2OCCCCn2ccnc2)cc1,inactive
10,c1ccc2cc(OCCCn3ccnc3)ccc2c1,inactive
11,Cc1ccc(OCCCCn2ccnc2)c([N+](=O)[O-])c1,inactive
12,Cc1cc(OCc2cc(C(=O)N(C)CCc3cnn(C)c3)no2)cc(C)c1Cl,inactive
13,COc1ccc(-c2noc(-c3cc4ccccc4oc3=O)n2)cc1,inactive
14,CCCOc1ccc(N2CC(C(=O)Nc3ccccn3)CC2=O)cc1 (centres undefined),inactive
15,O=S(=O)(Nc1nccs1)c1ccc(NCc2cc(Br)cc(Br)c2O)cc1,inactive
16,COCC(=O)Nc1ccccc1NC(C)=O,inactive
17,S=C(Nc1ccc2c(c1)OCO2)Nc1ccc2c(c1)OCO2,inactive
18,O=C1CC(Sc2ncccn2)C(=O)N1c1ccccc1C(F)(F)F (centres undefined),inactive
19,CCOc1c(OC(C)=O)ccc(/C=C2\N=C(SCC)SC2=O)c1[N+](=O)[O-],inactive
20,Cc1c(C(=O)N(C)C)sc2nc(-c3ccccn3)[nH]c(=O)c12,inactive
21,CCCCOC(=O)c1ccc(NC(=O)C2CCCO2)cc1 (centres undefined),inactive
22,COCCNC(=O)c1cc2cc(Cl)cc(Cl)c2oc1=O,inactive
23,COC(=O)c1cc2c(ccc3ccccc32)oc1=O,inactive
24,C=CCOc1ccc(CNCCO)cc1OCC,inactive

row,SMILES,outcome
1,O=S(=O)(c1ccc(Cl)c2ccccc12)N1CCCC1,inactive
2,CN(C(=O)COC(=O)c1ccc([N+](=O)[O-])cc1Cl)C1CCCCC1,inactive
3,N#Cc1cc(N)ccc1-n1cccc1,inactive
4,Cc1cc(C(=O)N/N=C/c2ccc(OC(=O)c3ccccc3Br)cc2)n[nH]1,inactive
5,Cc1cc2ccccc2n1CCNC(=O)C(C)(C)C,inactive
6,CC(C)OC(=O)C(C)Oc1ccc(C(=O)NCCc2ccccc2)cc1 (centres undefined),inactive
7,CC1CCN(C(=O)COC(=O)c2cc3ccccc3cc2O)CC1,inactive
8,O=C(CC1CCCCC1)NCc1ccccc1,inactive
9,CCNC(=O)COC(=O)c1ccc(-c2nc3ccccc3s2)s1,inactive
10,CCSc1ncc(/C=N/Nc2ccc(Cl)cc2)n1C,inactive
11,Cc1ccc(NC(=O)COC(=O)C2=COCCO2)c([N+](=O)[O-])c1,inactive
12,Cc1c(NC(=O)c2coc(=O)c(Br)c2)c(=O)n(-c2ccccc2)n1C,inactive
13,CCOC(=O)C(=O)NC12CC3CC(CC(C3)C1)C2,inactive
14,C/C(=N\NC(=O)c1cccs1)c1ccc2c(c1)OCO2,inactive
15,O=C(NCCC1CCCC1)c1cccs1,inactive
16,O=C(COC(=O)c1ccc(Br)o1)Nc1ncc([N+](=O)[O-])s1,inactive
17,O=C(CCS(=O)(=O)Cc1ccccc1)Nc1ncc([N+](=O)[O-])s1,inactive
18,CCC(=O)c1ccc(OCC(=O)OCC(=O)N2CCc3ccccc3C2)cc1,inactive
19,O=C(OCC(=O)N1CCc2ccccc21)c1ccc([N+](=O)[O-])cc1,inactive
20,COC(=O)COc1ccc2cc(-c3ccc(OC)cc3)c(=O)oc2c1,inactive
21,O=C(NCc1ccc(F)cc1)c1ccc(Br)o1,inactive
22,O=C(Nc1ccc([N+](=O)[O-])cc1)c1ccc(Cn2cc([N+](=O)[O-])cn2)cc1,inactive
23,COc1ccc(NC(=O)c2ccc(-c3ccc([N+](=O)[O-])cc3)o2)cc1OC,inactive
24,O=C(NCc1ccc(Cl)cc1)c1n[nH]c([N+](=O)[O-])c1Cl,inactive

row,SMILES,outcome
1,Cc1cccc(NCCC(=O)c2ccc([N+](=O)[O-])cc2)c1C,inactive
2,Cc1cccc(NC(=O)c2n[nH]c([N+](=O)[O-])c2Br)c1C,inactive
3,Cc1ccc(CCC(=O)Nc2ccc(C)c(C)c2)o1,inactive
4,CCC1CCc2sc(C(=O)NCC3CCCO3)cc2C1 (centres undefined),inactive
5,CN1CCN(c2c(F)cc3c(=O)c(C(=O)O)cn4c3c2SCC4)CC1,inactive
6,Cc1cc(C=C2C(=O)N(C)C(=S)N(C)C2=O)c(C)n1-c1cccnc1,inactive
7,Cc1cccc(NC(=O)COC(=O)CCc2c[nH]c3ccccc23)c1C,inactive
8,CC(=O)c1ccc(-c2nnc(CCC(=O)N(C)Cc3cccc4cnccc34)o2)s1,inactive
9,CN1C(=O)CC(Sc2ccccc2C(=O)O)C1=O (centres undefined),inactive
10,O=C(COC(=O)c1ccc(Cl)s1)c1ccc[nH]1,inactive
11,COC(=O)[C@H](CC(C)C)NC(=O)NCCC1=CCCCC1,inactive
12,CC1CC(C)CN(C(=O)COC(=O)c2ccc([N+](=O)[O-])o2)C1 (centres undefined),inactive
13,CCn1nnc(NC(=O)c2ccc(-c3ccc(Cl)cc3)o2)n1,inactive
14,COc1ccccc1CCNC(=O)c1ccc(C)o1,inactive
15,CCn1nnc(NC(=O)COc2ccc(C3CCCCC3)cc2)n1,inactive
16,COc1ccccc1NC(=O)C(=O)/C=C(\O)c1ccccc1,inactive
17,CC12CN3CC(C)(CN(C1)C3c1ccc([N+](=O)[O-])o1)C2 (centres undefined),inactive
18,COc1ccc(OCCCC(=O)Nc2ccc(N3CCOCC3)cc2)cc1,inactive
19,CCOC(=O)CCNC(=O)c1ccc2nc(C3CCCCC3)oc2c1,inactive
20,Cc1[nH][nH]c(=O)c1C(c1ccc(-c2ccc(F)cc2)o1)c1c(C)[nH][nH]c1=O,inactive
21,CC(C)(C)OC(=O)NCCC(=O)Oc1ccc2ccc(=O)oc2c1,inactive
22,Cc1noc(C)c1COc1ccc(C(=O)Nc2ccccn2)cc1,inactive
23,Cc1ccc(C)c(-c2nnc(NC(=O)COc3ccccc3)o2)c1,inactive
24,Cc1ccc(C)c(-c2nnc(NC(=O)C3=COCCO3)o2)c1,inactive

row,SMILES,outcome
1,Cc1cc(C)c(C(=O)COC(=O)c2ccc([N+](=O)[O-])o2)cc1C,inactive
2,COCCn1c(C)cc(C(=O)COC(=O)c2ccc([N+](=O)[O-])o2)c1C,inactive
3,O=C(Nc1ccccc1F)c1ccc(CSc2ccccc2)o1,inactive
4,O=C1NN(c2ccccc2)C(=O)/C1=C/c1ccc(Sc2ccc(Cl)cc2)o1,inactive
5,COc1ccc(-c2nnn(Cc3ccccc3)n2)cc1,inactive
6,NC(=O)c1cccnc1Nc1cccc(F)c1,inactive
7,COCCCC1CCN(Cc2nc(-c3ccccc3)no2)CC1,inactive
8,CCCCNC(=O)COC(=O)c1cc(Br)ccc1Cl,inactive
9,CC1COC(=O)C(NNc2ccc(Cl)c(Cl)c2)=N1 (centres undefined),inactive
10,S=c1c2c(nc3nc[nH]n13)CCC2,inactive
11,O=C(Cc1ccc(Cl)cc1)OCC(=O)c1ccc[nH]1,inactive
12,Cc1cccc(OC(=O)c2sc3ncn(C)c(=O)c3c2C)c1,inactive
13,Cc1ccccc1NC(=O)c1nc[nH]c1C(=O)NCc1ccccc1,inactive
14,O=C(c1ccc([N+](=O)[O-])o1)N1CCN(Cc2ccccc2)CC1,inactive
15,O=[N+]([O-])c1ccc(CN2CCN(c3ccc(Cl)cc3)CC2)o1,inactive
16,Cc1cccc(CC(=O)NCC2CCCCC2)c1,inactive
17,COc1ccc2c(c1)C(=C(C#N)C#N)C(=O)N2CCc1ccccc1,inactive
18,CSc1nc2ccc(NC(=O)C3CC(=O)N(Cc4ccccc4)C3)cc2s1 (centres undefined),inactive
19,CCc1ccc(OCC(=O)c2c(O)c3ccccc3oc2=O)cc1,inactive
20,O=C(CCC1CCCCC1)NCc1cccs1,inactive
21,CCCn1nnc(NC(=O)COc2ccc(CC)cc2)n1,inactive
22,COc1cc(/C=N/Nc2ccc(Cl)c(C(=O)O)c2)ccc1OC(=O)c1cccs1,inactive
23,COc1ccc(-c2nc(C=O)cs2)cc1,inactive
